PubChem BioAssay AID1159580 (chemical genetic matrix, 2015)
Screen size: about 5,500 compounds; about 2,000 (36%) were called active. Not shown: some 18% with an inconclusive outcome. Rule as the data show it: active = normalized growth mostly below about 0.91 (no sharp cut-off); inconclusive = no clear call, values can overlap the other calls; inactive = mostly above about 0.92. This is one part of the list.

Experiment: chemical genetic growth profiling, strain panel (AID 1159580);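 also: tested at 20 µM; growth read once vehicle control cultures reached saturation at 30 °C; 1 = growth at the plate median or of vehicle wells; lower values mean less growth of the strain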
Settings: S. cerevisiae deletion strains, growth OD

Measured: normalized growth

CC(=O)O[C@@H]1CC[C@]2(C)C3CC[C@]4(C)C(=O)CCC4C3CC[C@H]2C1 (stereo partly drawn)
active: locus YBR009C, strain hhf1, active compounds read low 0.866 | locus YDL035C, strain GPR1, active compounds read low 0.85 | locus YDR162C, strain NBP2, active compounds read low 0.661 | locus YDR502C, strain sam2, active compounds read low 0.883 | locus YGR135W, strain pre9, active compounds read low 0.876 | locus YIL066C, strain RNR3, active compounds read low 0.852
inactive: locus YAL021C, strain ccr4, active compounds read low 0.944 | locus YAL026C, strain drs2, active compounds read low 0.967 | locus YAL030W, strain snc1, active compounds read low 1.01 | locus YBL061C, strain skt5, active compounds read low 0.988 | locus YBR021W, strain FUR4, active compounds read low 0.861 | locus YBR023C, strain chs3, active compounds read low 0.98 | locus YBR171W, strain sec66, active compounds read low 0.97 | locus YBR229C, strain ROT2, active compounds read low 0.934 | locus YBR231C, strain swc5, active compounds read low 1.01 | locus YBR279W, strain paf1, active compounds read low 1 | locus YCL011C, strain gbp2, active compounds read low 0.973 | locus YCL016C, strain dcc1, active compounds read low 1.02 | locus YCL029C, strain bik1, active compounds read low 0.987 | locus YCL061C, strain MRC1, active compounds read low 0.979 | locus YCL069W, strain vba3, active compounds read low 0.96 | locus YCR088W, strain abp1, active compounds read low 0.984 | locus YDL005C, strain med2, active compounds read low 1 | locus YDL040C, strain nat1, active compounds read low 0.982 | locus YDL074C, strain BRE1, active compounds read low 0.867 | locus YDL101C, strain DUN1, active compounds read low 0.964 | locus YDL185W, strain tfp1, active compounds read low 0.981 | locus YDL192W, strain arf1, active compounds read low 0.937 | locus YDR001C, strain nth1, active compounds read low 0.997 | locus YDR069C, strain doa4, active compounds read low 0.969 | locus YDR101C, strain arx1, active compounds read low 0.995 | locus YDR137W, strain rgp1, active compounds read low 0.876 | locus YDR150W, strain NUM1, active compounds read low 0.992 | locus YDR159W, strain sac3, active compounds read low 0.931 | locus YDR195W, strain ref2 1.07 | locus YDR297W, strain sur2, active compounds read low 1.01 | locus YDR318W, strain mcm21, active compounds read low 0.942 | locus YDR334W, strain swr1, active compounds read low 0.972 | locus YDR335W, strain msn5, active compounds read low 0.995 | locus YDR388W, active compounds read low 0.939 | locus YDR392W, strain spt3, active compounds read low 0.929 | locus YEL003W, strain gim4, active compounds read low 0.965 | locus YEL037C, strain rad23, active compounds read low 0.985 | locus YEL061C, strain CIN8 (second series), active compounds read low 0.988 | locus YEL061C, strain CIN8, active compounds read low 0.983 | locus YER015W, strain faa2, active compounds read low 0.996 | locus YER016W, strain bim1, active compounds read low 1.03 | locus YER110C, active compounds read low 0.996 | locus YER111C, strain swi4, active compounds read low 0.986 | locus YER155C, strain BEM2 (second series), active compounds read low 0.992 | locus YER155C, strain BEM2, active compounds read low 1.01 | locus YER167W, strain BCK2, active compounds read low 0.947 | locus YFR010W, strain ubp6, active compounds read low 0.972 | locus YGL078C, strain dbp3, active compounds read low 0.948 | locus YGL086W, strain mad1, active compounds read low 0.987 | locus YGL167C, strain pmr1, active compounds read low 0.999 | locus YGL173C, strain kem1, active compounds read low 0.953 | locus YGL227W, strain vid30, active compounds read low 0.989 | locus YGL240W, strain doc1, active compounds read low 0.985 | locus YGL248W, strain PDE1, active compounds read low 0.959 | locus YGL253W, strain hxk2, active compounds read low 0.966 | locus YGR252W, strain gcn5, active compounds read low 0.83 | locus YHR013C, strain ard1, active compounds read low 1.05 | locus YHR027C, strain rpn1, active compounds read low 0.977 | locus YHR030C, strain SLT2, active compounds read low 0.999 | locus YHR079C, strain IRE1 (second series), active compounds read low 0.987 | locus YHR094C, strain hxt1, active compounds read low 0.978 | locus YHR129C, strain ARP1, active compounds read low 0.974 | locus YHR142W, strain chs7, active compounds read low 0.943 | locus YHR200W, strain rpn10, active compounds read low 0.978 | locus YIL073C, strain SPO22, active compounds read low 0.872 | locus YIL125W, strain kgd1, active compounds read low 0.981 | locus YIR030C, strain dcg1, active compounds read low 0.967 | locus YJL092W, strain hpr5, active compounds read low 0.986 | locus YJL095W, strain BCK1 (second series), active compounds read low 0.949 | locus YJL095W, strain BCK1, active compounds read low 0.828 | locus YJL115W, strain asf1, active compounds read low 0.991 | locus YJL129C, strain trk1, active compounds read low 0.942 | locus YJL134W, strain LCB3, active compounds read low 0.951 | locus YJL154C, strain vps35, active compounds read low 0.988 | locus YJL164C, strain tpk1, active compounds read low 0.949 | locus YJL166W, strain qcr8, active compounds read low 0.922 | locus YJL168C, strain set2, active compounds read low 0.995
